Data taken from the supplement of paper PMC6555819.

How the values were obtained:
Assay in all cases: PBM binding z-score (relative to random genomic background probes); higher = stronger binding; sequences stand for … in GC…GCGATTGACAGCGTAGAATGAAGG
[1] = system: FXR:RXRa (NR concentration 270 nM, RXRa partner concentration 90 nM)
Outline: (§1)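 Probes were double-stranded and carried 34-nt variable regions with direct-repeat seeds, single-nucleotide variants, half-site ablations and random human genomic background sequences, printed on custom Agilent 4×180K protein-binding microarrays. Arrays were incubated 1 h with ligand-free nuclear receptor dimers in PBS pH 7.4, 2% milk, 0.02% Triton X-100, 1 mM DTT, 0.2 mg/mL BSA and 0.4 mg/ml salmon testes DNA. Antibodies against each partner (one per run) detected binding, and scanned fluorescence was regression-normalized. Binding z-scores use the random background probes as reference.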

[2] = system: LXRa:RXRa (NR concentration 270 nM, RXRa partner concentration 90 nM)
Outline: as §1

[3] = system: LXRa homodimer (NR concentration 270 nM)
Outline: as §1

[4] = system: LXRb:RXRa (NR concentration 270 nM, RXRa partner concentration 90 nM)
Outline: as §1

[5] = system: LXRb homodimer (NR concentration 270 nM)
Outline: as §1

[6] = system: PPARa:RXRa (NR concentration 270 nM, RXRa partner concentration 90 nM)
Outline: as §1

[7] = system: PPARg:RXRa (NR concentration 180 nM, RXRa partner concentration 90 nM)
Outline: as §1

[8] = system: PPARg:RXRa 270nM:90nM, anti-RXR (NR concentration 270 nM, RXRa partner concentration 90 nM)
Outline: as §1

[9] = system: PPARg:RXRa 30nM:10nM, anti-RXR (NR concentration 30 nM, RXRa partner concentration 10 nM)
Outline: as §1

[10] = system: PPARg:RXRa 90nM:30nM, anti-RXR (NR concentration 90 nM, RXRa partner concentration 30 nM)
Outline: as §1

[11] = system: PPARg:RXRa DBDmut IVT, anti-RXR (DBD mutation: RXRa K156A/R161A, NR concentration 270 nM, RXRa partner concentration 90 nM)
Outline: as §1

[12] = system: PPARg:RXRa IVT, anti-PPARg (NR concentration 270 nM, RXRa partner concentration 90 nM)
Outline: as §1

[13] = system: PPARg DBDmut:RXRa IVT, anti-PPARg (DBD mutation: PPARg1 K132A/R137A, NR concentration 270 nM, RXRa partner concentration 90 nM)
Outline: as §1

[14] = system: PPARg DBDmut IVT, anti-PPARg (DBD mutation: PPARg1 K132A/R137A, NR concentration 270 nM)
Outline: as §1

[15] = system: PPARg homodimer (NR concentration 180 nM)
Outline: as §1

[16] = system: PXR:RXRa (NR concentration 270 nM, RXRa partner concentration 90 nM)
Outline: as §1

[17] = system: PXR homodimer (NR concentration 270 nM)
Outline: as §1

[18] = system: RARa:RXR (NR concentration 270 nM, RXRa partner concentration 90 nM)
Outline: as §1

[19] = system: RARa homodimer (NR concentration 270 nM)
Outline: as §1

[20] = system: RARb:RXRa (NR concentration 270 nM, RXRa partner concentration 90 nM)
Outline: as §1

Sequence | PBM binding z-score [1] | PBM binding z-score [2] | PBM binding z-score [3] | PBM binding z-score [4] | PBM binding z-score [5] | PBM binding z-score [6] | PBM binding z-score [7] | PBM binding z-score [8] | PBM binding z-score [9] | PBM binding z-score [10] | PBM binding z-score [11] | PBM binding z-score [12] | PBM binding z-score [13] | PBM binding z-score [14] | PBM binding z-score [15] | PBM binding z-score [16] | PBM binding z-score [17] | PBM binding z-score [18] | PBM binding z-score [19] | PBM binding z-score [20]
TCTATTTGGTCACGGAGGTCACACACGACGGGTA | 3.93 | 3.92 | 3.39 | 3.88 | 2.63 | 4.23 | 4.04 | 4.8 | 4.57 | 4.77 | 2.53 | 4.35 | 4.5 | 3.22 | 3.91 | 4.86 | 2.58 | 4.88 | 2.06 | 4.21
CCTTACGGGTCAAGGTTATTGCACGGGTGGTACG | 5.1 | 3.67 | 0.262 | 2.96 | 0.000433 | 4.77 | 4.52 | 4.63 | 2.03 | 3.46 | 2 | 3.61 | -0.367 | -0.115 | 2.22 | 3.62 | 0.512 | 4.2 | 0.978 | 4.12
TCAGACAGGTGAAGGTAACTCAAGTACGCAGTCG | 1.22 | 2.77 | 0.105 | 1.47 | 0.174 | 1.33 | 0.828 | 2.07 | 4.18 | 3.03 | 2.91 | 0.867 | 0.154 | -0.232 | 0.845 | 0.794 | 0.336 | 0.988 | 0.423 | 1.14
GTACCAAGGTGGATAGGTCGTTGATGAGTAGGCG | -0.366 | -0.16 | -0.154 | -0.255 | -0.708 | 0.372 | 0.422 | 0.293 | -0.451 | 0.026 | -0.637 | -0.0801 | -1.52 | -1.37 | 0.672 | -0.207 | 0.137 | -0.144 | 0.114 | 0.368
CCTAGCAGGCCAATCTGGGGCACTCAAGGCTTGA | -0.393 | -0.285 | -0.624 | -0.768 | -1.24 | 0.967 | 0.549 | 0.547 | -0.732 | -0.289 | 3.51 | 3.96 | -0.514 | -1.4 | -0.431 | -0.51 | -1.01 | -0.273 | -0.87 | 0.323
CACACAGGGTCAGCTAGGCCAGAGTAGGGACGGC | 4.77 | 2.64 | -0.0558 | 2.18 | 0.152 | 4.32 | 3.21 | 2.62 | 0.502 | 1.62 | 0.553 | 2.09 | 0.463 | 0.562 | 2.14 | 2.06 | 0.13 | 3.32 | 0.53 | 4.09
CGTCCAAGCTCAGAGAGGTCAGTGAATGCCGAGT | 1.33 | 1.41 | 0.781 | 1.52 | -0.498 | 2.19 | -0.188 | 0.558 | -0.581 | -0.0568 | 0.269 | 0.153 | -0.648 | -1.03 | 2.06 | 2.96 | 0.893 | 2.85 | 0.843 | 2.82
CCTATTAGTTGACCATAAGGGCAACCGAAGCTCG | 1.08 | 0.988 | 0.64 | 0.736 | 0.554 | 0.977 | 0.556 | 0.931 | -0.00379 | 1.03 | 0.774 | 0.558 | 0.33 | 0.387 | 1.7 | 1 | 0.754 | 1.37 | 1.39 | 1.7
AATACAGCGTCATCGTAGGCCAGAGTACGCACAG | -0.326 | -0.432 | -0.689 | -0.757 | -0.269 | -0.355 | 0.716 | -0.141 | -0.189 | -0.519 | -0.562 | 0.0727 | 0.418 | -0.309 | -0.333 | -0.367 | -0.167 | -0.0509 | -0.571 | -0.182
TCTAGTTGGTCAAAGTTCACACACTCGAAATGCG | 3.96 | 4.54 | 4.63 | 3.66 | 1.36 | 5.5 | 9.83 | 9.2 | 8.79 | 9.75 | 2.57 | 4.89 | 1.12 | 1.12 | 3.54 | 5.09 | 4.01 | 5.1 | 2.77 | 3.83
CAAACTAGCTCAAGAGGTCAAAGTCCGCTTCCCG | 4.69 | 5.44 | 5.42 | 5.16 | 1.67 | 5.04 | 1.65 | 3.87 | 1.52 | 2.88 | 0.982 | 2.06 | 0.545 | 0.408 | 2.37 | 5.37 | 1.87 | 5.13 | 1.34 | 3.96
CCTAGCAGGGCAGGGTCACTCAAGCATTTCGCTT | 2.68 | 2.17 | -0.361 | 2.12 | -1.22 | 3.32 | 1.4 | 2.37 | -0.0964 | 1.47 | 0.873 | 1.78 | -1.54 | -0.906 | 1.69 | 2.92 | -0.402 | 3.98 | -0.114 | 3
TCCGCTAGGTCAGTTGGTCAGCTAACGAGCTGCC | 1.2 | 0.833 | -0.36 | 0.472 | -0.0467 | 1.57 | 0.233 | 1.55 | 1.2 | 1.49 | 2.32 | 2.55 | -0.0326 | -0.848 | 0.175 | 0.233 | -0.744 | 0.687 | -0.7 | 3.44
GTACCAAGGCGAATAGGTCGTTGATGAGTAGGCG | -0.145 | -0.392 | -0.286 | -0.382 | -0.895 | 0.351 | 0.461 | -0.0926 | -0.512 | -0.516 | -0.264 | -0.208 | -0.611 | -1.17 | -0.305 | -0.106 | -0.0295 | 0.507 | -0.623 | 0.291
